# Test results taken from the supplement of paper PMC10849652.
# Of roughly 7,900 targets only a part is listed; those with a hit were picked by preference. About 0.6% of all pairs of compound and target were hits. Unmarked numbers belong to inactive results.
# Tests used:
# Experiment in all cases: log2 fold change, soluble protein after heating vs DMSO (PISA); higher = thermal stabilisation; K562 cells, 10 uM, 30 min; active = over 0.2 and 3.5 SD of the protein, either way, in both replicates (recomputed)
# erlotinib = compound: C#Cc1cccc(Nc2ncnc3cc(OCCOC)c(OCCOC)cc23)c1 [erlotinib]
# Method in brief: (§1)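 Aliquots of K562 cells (2×10^6 cells/mL) treated with 10 μM compound for 30 min were heated for 3 min over 48°C-58°C. After pooling and extraction in PBS with 0.5% NP-40 at 4°C, soluble protein from a 21,000xg, 90 min spin was quantified by TMTpro 16plex LC-MS/MS with channel sums equalised. Thermal stability is expressed against control samples, from duplicates, as a log2 fold change.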
# [1] = compound: C/C(=N\NC(=O)C1=CC(=CC=C1)S(=O)(=O)N2CCOCC2)/C3=C(C=CC(=C3)Cl)O
# Method in brief: as §1
# [2] = compound: C1=CC(=C(C=C1Cl)C2=NC3=NC=CN=C3C(=N2)NC4=CC=NC=C4)F
# Method in brief: as §1
# [3] = compound: C1=CC(=CC=C1C2=NC3=C(N2)C=C(C=C3)C(=O)N)OC4=CC=C(C=C4)Cl
# Method in brief: as §1
# [4] = compound: C1=CC2=C(C=CC(=C2)/C=C\3/C(=O)NC(=NCC4=CC=CS4)S3)N=C1
# Method in brief: as §1
# [5] = compound: C1=CC2=NC=CN=C2C=C1/C=C/3\C(=O)NC(=O)S3
# Method in brief: as §1
# [6] = compound: C1=CC=C(C=C1)C2=NC(=C(N2)C3=CC=NC=C3)C4=CC(=C(C=C4)Cl)O
# Method in brief: as §1
# [7] = compound: C1=CC=C2C(=C1)C3=NNC4=CC=CC(=C43)C2=O
# Method in brief: as §1
# [8] = compound: C1CCN(C1)C(=O)NC2=CC=CC(=C2)NC3=NC=C(C(=N3)NCCC4=CN=CN4)Br
# Method in brief: as §1
# [9] = compound: C1CN(CCC1(CC2=CC=C(C=C2)Cl)N)C3=NC=NC4=C3C=CN4
# Method in brief: as §1
# UniProt O15067, sequence (O15067 whole entry, looked up): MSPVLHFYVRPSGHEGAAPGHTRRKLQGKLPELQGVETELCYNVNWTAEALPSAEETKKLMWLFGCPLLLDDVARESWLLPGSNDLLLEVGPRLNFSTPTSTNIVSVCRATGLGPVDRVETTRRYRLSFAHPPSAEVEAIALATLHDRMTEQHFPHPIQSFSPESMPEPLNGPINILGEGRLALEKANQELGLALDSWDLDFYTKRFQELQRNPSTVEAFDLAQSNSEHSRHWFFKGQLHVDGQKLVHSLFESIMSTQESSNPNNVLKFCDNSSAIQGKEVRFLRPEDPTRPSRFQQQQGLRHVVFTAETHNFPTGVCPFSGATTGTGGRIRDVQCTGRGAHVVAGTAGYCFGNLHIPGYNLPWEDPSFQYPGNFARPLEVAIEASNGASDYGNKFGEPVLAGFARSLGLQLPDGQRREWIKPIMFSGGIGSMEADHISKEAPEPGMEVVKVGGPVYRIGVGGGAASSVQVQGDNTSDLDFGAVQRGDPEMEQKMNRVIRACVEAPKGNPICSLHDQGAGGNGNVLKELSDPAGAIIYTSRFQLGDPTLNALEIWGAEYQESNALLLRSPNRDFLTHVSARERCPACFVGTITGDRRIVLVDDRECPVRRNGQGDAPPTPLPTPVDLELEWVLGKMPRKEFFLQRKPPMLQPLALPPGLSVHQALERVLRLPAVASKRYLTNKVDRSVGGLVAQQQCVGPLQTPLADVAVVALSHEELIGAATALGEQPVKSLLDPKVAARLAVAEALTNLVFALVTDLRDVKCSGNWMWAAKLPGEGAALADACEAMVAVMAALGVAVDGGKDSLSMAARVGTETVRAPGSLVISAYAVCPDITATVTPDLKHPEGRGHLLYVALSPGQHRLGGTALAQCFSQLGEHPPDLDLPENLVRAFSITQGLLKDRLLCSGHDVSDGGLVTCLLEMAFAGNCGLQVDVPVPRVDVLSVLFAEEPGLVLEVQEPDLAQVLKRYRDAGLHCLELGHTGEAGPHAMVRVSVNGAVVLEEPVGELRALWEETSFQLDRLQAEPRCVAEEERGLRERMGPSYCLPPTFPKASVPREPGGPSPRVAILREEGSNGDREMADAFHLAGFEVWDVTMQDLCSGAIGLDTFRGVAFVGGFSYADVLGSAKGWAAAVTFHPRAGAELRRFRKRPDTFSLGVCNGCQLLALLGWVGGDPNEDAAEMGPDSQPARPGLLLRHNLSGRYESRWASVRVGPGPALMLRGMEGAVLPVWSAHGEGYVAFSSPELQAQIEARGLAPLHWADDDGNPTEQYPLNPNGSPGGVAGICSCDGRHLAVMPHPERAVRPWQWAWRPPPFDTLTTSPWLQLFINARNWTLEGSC
# UniProt Q9UNM6, sequence (Q9UNM6 whole entry, looked up): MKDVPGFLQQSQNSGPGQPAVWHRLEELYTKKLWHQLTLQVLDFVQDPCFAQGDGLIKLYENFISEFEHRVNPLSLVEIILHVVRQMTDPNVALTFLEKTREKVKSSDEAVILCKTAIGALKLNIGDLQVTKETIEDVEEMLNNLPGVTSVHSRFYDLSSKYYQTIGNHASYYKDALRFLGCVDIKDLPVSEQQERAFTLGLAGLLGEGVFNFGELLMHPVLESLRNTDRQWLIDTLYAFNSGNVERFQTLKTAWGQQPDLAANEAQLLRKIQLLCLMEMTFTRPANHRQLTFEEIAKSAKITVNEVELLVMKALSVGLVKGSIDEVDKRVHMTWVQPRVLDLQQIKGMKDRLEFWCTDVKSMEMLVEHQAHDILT
# UniProt O00231, sequence (O00231 whole entry, looked up): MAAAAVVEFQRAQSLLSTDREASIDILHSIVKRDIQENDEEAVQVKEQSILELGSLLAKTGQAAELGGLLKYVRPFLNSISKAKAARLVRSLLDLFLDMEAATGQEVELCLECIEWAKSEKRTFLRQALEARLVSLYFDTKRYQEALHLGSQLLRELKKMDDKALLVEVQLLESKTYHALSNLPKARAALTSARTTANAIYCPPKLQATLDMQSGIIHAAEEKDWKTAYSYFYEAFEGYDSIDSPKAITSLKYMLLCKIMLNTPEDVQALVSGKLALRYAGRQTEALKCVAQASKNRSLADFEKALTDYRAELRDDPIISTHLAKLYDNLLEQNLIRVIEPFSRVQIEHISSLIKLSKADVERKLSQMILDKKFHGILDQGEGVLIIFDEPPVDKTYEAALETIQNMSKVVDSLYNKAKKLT
# UniProt Q14181, sequence (Q14181 whole entry, looked up): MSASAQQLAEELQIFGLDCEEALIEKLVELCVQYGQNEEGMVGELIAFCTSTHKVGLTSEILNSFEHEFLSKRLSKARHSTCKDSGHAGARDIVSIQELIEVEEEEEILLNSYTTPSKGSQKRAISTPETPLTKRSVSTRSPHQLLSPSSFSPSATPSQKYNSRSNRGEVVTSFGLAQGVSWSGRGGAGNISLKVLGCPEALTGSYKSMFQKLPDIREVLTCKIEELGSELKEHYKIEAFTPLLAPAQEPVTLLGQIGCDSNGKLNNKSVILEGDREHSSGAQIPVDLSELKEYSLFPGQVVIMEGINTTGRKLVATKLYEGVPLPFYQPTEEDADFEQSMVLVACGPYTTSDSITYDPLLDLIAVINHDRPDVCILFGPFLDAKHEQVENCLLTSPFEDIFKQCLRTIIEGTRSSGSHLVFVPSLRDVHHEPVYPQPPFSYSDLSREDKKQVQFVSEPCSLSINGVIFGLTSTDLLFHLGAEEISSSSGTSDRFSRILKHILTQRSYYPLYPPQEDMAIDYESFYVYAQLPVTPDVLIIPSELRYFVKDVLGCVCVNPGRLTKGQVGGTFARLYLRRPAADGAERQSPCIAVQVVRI
# UniProt P62191, sequence (P62191 whole entry, looked up): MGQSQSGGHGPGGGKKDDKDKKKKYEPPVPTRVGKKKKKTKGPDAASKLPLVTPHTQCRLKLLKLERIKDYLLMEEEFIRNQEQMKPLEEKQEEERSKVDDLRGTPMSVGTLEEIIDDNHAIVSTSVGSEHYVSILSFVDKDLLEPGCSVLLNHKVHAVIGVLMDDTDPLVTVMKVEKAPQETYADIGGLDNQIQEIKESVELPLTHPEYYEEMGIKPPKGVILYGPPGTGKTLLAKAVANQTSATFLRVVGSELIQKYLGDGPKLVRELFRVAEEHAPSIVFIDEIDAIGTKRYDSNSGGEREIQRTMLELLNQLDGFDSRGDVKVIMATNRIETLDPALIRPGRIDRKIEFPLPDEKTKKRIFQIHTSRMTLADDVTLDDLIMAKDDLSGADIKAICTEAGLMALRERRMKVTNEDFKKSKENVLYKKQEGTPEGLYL
# UniProt Q9UHX1, sequence (Q9UHX1 whole entry, looked up): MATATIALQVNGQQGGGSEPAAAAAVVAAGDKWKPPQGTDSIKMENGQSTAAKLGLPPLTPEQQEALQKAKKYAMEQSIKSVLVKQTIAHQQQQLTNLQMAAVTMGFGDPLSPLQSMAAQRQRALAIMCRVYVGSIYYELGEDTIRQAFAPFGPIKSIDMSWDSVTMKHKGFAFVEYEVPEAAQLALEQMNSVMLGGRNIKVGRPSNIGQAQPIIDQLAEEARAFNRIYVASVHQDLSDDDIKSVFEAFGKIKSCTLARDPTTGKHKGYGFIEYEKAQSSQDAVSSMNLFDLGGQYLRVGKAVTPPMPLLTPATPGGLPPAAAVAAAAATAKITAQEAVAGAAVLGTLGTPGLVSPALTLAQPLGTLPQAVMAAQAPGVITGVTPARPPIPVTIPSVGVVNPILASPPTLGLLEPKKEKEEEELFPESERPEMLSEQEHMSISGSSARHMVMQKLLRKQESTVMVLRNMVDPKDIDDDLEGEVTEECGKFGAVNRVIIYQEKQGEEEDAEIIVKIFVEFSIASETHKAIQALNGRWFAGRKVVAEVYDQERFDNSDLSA
# UniProt Q9Y5K3, sequence (Q9Y5K3 whole entry, looked up): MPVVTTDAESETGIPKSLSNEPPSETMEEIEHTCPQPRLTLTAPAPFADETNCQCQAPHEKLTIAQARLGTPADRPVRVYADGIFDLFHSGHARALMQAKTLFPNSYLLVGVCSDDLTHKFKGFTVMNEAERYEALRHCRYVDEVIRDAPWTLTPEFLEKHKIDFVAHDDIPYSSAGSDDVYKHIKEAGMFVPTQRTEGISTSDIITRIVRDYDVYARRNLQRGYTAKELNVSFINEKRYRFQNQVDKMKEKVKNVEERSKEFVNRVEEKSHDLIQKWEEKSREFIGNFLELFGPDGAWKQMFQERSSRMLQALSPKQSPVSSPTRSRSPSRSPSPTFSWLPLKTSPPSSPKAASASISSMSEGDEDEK
# UniProt O00628, sequence (O00628 whole entry, looked up): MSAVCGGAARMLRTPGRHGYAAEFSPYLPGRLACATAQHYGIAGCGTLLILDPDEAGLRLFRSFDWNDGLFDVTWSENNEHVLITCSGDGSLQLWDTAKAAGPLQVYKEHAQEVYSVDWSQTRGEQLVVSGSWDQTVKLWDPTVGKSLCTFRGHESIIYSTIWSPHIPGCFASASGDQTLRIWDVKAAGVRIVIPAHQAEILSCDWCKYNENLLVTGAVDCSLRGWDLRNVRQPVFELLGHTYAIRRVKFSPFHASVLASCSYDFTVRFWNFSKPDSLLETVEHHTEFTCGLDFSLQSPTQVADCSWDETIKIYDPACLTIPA
# UniProt P62195, sequence (P62195 whole entry, looked up): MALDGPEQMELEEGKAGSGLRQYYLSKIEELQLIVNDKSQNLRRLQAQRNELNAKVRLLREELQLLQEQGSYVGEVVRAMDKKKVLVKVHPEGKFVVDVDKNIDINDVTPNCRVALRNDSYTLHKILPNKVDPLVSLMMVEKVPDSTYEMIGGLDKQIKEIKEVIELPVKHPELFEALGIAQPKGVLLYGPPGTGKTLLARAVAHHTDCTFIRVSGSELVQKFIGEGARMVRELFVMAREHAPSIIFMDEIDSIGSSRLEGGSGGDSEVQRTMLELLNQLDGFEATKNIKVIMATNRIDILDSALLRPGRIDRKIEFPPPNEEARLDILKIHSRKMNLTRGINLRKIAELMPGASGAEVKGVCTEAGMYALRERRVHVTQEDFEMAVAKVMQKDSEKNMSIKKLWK
# UniProt Q12974, sequence (Q12974 whole entry, looked up): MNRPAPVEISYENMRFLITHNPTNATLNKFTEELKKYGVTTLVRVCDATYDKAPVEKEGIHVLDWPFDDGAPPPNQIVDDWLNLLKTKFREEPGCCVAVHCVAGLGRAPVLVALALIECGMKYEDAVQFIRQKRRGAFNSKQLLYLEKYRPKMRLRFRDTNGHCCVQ
Target,log2 fold change (erlotinib),log2 fold change [1],log2 fold change [2],log2 fold change [3],log2 fold change [4],log2 fold change [5],log2 fold change [6],log2 fold change [7],log2 fold change [8],log2 fold change [9]
PFAS (UniProt O15067),-0.011,0.141,0.066,0.205,0.034,-0.22,0.087,0.068,-0.01,-0.146
PSMC1 (UniProt P62191),-0.093,-0.063,-0.034,0.037,-0.027,-0.028,-0.017,0.029,0.012,-0.004
PBK (UniProt Q96KB5),0.103,0.117,-0.054,-0.037,0.083,0.028,0.067,0.016,-0.052,-0.105
PXK (UniProt Q7Z7A4),0.062,0.019,-0.006,0.022,0.074,0.018,0.251 (active),0.019,0.014,0.004
PPP2R5C isoform 5 (UniProt Q13362),0.028,0.021,0.015,-0.014,0.009,-0.036,0.004,0.047,-0.018,-0.002
POLR2E (UniProt P19388),0.022,0.021,0.038,0.057,-0.054,0.007,0.013,-0.02,-0.01,0.011
PML (UniProt P29590),0.045,-0.073,0.015,-0.022,-0.043,0.071,0.033,0.007,0.002,-0.005
POLR2G (UniProt P62487),-0.041,-0.011,-0.001,0.025,-0.078,0.044,0.063,0.014,-0.033,0.071
PIP4P2 (UniProt Q8N4L2),0.014,-0.066,0.026,0.039,0.009,0.145,0.063,-0.002,0.014,-0.007
RAB11FIP1 (UniProt Q6WKZ4),0.004,0.074,0.078,-0.039,0.02,-0.004,0.031,0.009,-0.049,0.027
PDE4DIP isoform 4 (UniProt Q5VU43),0.027,-0.002,0.186,0.01,0.089,-0.043,-0.059,-0.02,-0.037,-0.061
PPP1R14A (UniProt Q96A00),0.047,0.004,0.004,0.063,-0.036,-0.001,0.341 (active),0.004,0.016,0.015
PTPA (UniProt A6PVN8),-0.061,0.21,-0.107,0.367,0.088,0.031,0.063,0.065,0.01,0.031
PTP4A2 (UniProt Q12974),-0.054,0.03,0.134,0.049,0.018,-0.051,0.205,-0.125,-0.029,-0.097
PPOX (UniProt P50336),0.112,0.415,0.156,0.416,0.039,-0.004,0.095,0.013,0.051,-0.011
POLA2 (UniProt Q14181),0.042,0.086,0.021,-0.033,0.048,0.048,-0.044,-0.013,-0.063,-0.004

Target,log2 fold change (erlotinib),log2 fold change [1],log2 fold change [2],log2 fold change [3],log2 fold change [4],log2 fold change [5],log2 fold change [6],log2 fold change [7],log2 fold change [8],log2 fold change [9]
PSMD3 (UniProt O43242),-0.074,-0.05,-0.072,0.002,-0.022,-0.028,0.008,0.033,-0.012,-0.066
PYGB (UniProt P11216),-0.047,-0.022,-0.003,0.087,0.11,0.008,-0.011,0.039,0.009,-0.028
PCK2 (UniProt Q16822),0.025,-0.224 (active),0.108,-0.009,0.038,-0.016,-0.023,0.072,-0.018,-0.001
PTRHD1 (UniProt Q6GMV3),-0.002,0.005,0.37 (active),0.046,0.134,0.045,0.121,-0.032,-0.017,-0.012
PRKCG (UniProt P05129),-0.04,0.058,0.052,0.04,0.144,-0.033,0.074,0.023,-0.052,-0.138
PSMD13 (UniProt Q9UNM6),-0.091,-0.026,-0.076,0.002,-0.02,0.013,-0.002,0.044,-0.008,-0.069
PCYT1B (UniProt Q9Y5K3),0.05,0.068,-0.043,0.023,0.078,0.079,-0.066,0.004,0.01,-0.003
PECAM1 (UniProt P16284),-0.039,0.072,-0.055,0.057,0.054,-0.024,-0.05,-0.133,0.057,0.021
PEX7 (UniProt O00628),0.021,0.034,0.034,0.276 (active),0.08,-0.117,0.039,-0.041,-0.031,0.063
PHKA1 (UniProt P46020),-0.028,-0.101,-0.051,0.003,0.057,0.024,0.152,-0.095,-0.105,-0.026
PSMC5 (UniProt P62195),-0.116,-0.044,-0.029,0.021,-0.022,-0.03,-0.007,0.019,0.021,-0.032
PUF60 (UniProt Q9UHX1),-0.011,0.172,-0.005,0.014,-0.071,-0.026,0.013,0.02,-0.072,-0.141
PSMD11 (UniProt O00231),-0.097,-0.023,-0.039,0.007,-0.035,-0.035,0.058,0.047,-0.033,-0.026
PHLDB1 isoform 2 (UniProt Q86UU1),-0.02,0.03,0.099,0.027,0.165,-0.093,0.008,-0.125,-0.048,0.025
PEX16 isoform 2 (UniProt Q9Y5Y5),0.081,-0.044,0.147,0.013,0.085,0.06,0.008,-0.004,-0.031,0.051
PTMA (UniProt P06454),0.06,0.159,0.192,0.005,-0.136,0.006,0.197,0.189,-0.148,0.151
